Reference: PubChem BioAssay AID1852 (Sanford-Burnham Center for Chemical Genomics, 2009)
Screen size: about 2,500 compounds; about 1,100 (44%) were called active.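 How the source made its calls: active means inhibition above 50% at 4 µM in the single-point screen; inactive means inhibition of 50% or less.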 The set was probably picked from earlier hits. The list shows a part of the results.

Test: blockers of TNF-a NF-kB luciferase induction – cell-based, HEK293T NF-kB-Luc, luminescence, selectivity assay for NOD1/NOD2 signaling inhibitor project, primary screen (AID 1852)
Conditions: TNF-a induced, 14 h, at 4 µM, stronger effect = higher value

inhibition, inactive:
CCOC(=O)C1=C(Cc2ccc(Cl)cc2)C(=O)c2ccccc2C1=O 7.7%
CC1Sc2ccc(S(=O)(=O)CCC(=O)N3CCN(c4ccccc4F)CC3)cc2NC1=O (stereo unspecified) 39.3%
Cn1cc([N+](=O)[O-])c(C(=O)Nc2nc(-c3ccc(Cl)cc3)cs2)n1 43.8%
CC1=CC(C)(C)Nc2ccc(OC(=O)C(C)N3C(=O)c4ccccc4C3=O)cc21 (stereo unspecified) 40.1%
Cc1ccc(-c2noc(CCCC(=O)NC3CCCCC3)n2)cc1 29.6%
O=C(Nc1ccc(F)cc1)c1nn(-c2ccccc2)c(=O)cc1Cl -30.5%
O=C1CCN(CCc2ccccc2)CCN1CCOc1ccccc1 -6.2%
Cc1ccc(NC(=O)Nc2nnc(-c3ccncc3)s2)cc1 27.4%
COc1ccc2nc(Nc3nc4ccc(NC(C)=O)cc4s3)sc2c1 -14.1%
COc1cc([N+](=O)[O-])ccc1-c1ccc(/C=N/NC(=O)c2ccccc2O)o1 0.6%
Cc1ccc(NS(=O)(=O)c2cc(NC(=O)c3ccc4c(c3)NC(=O)CS4)ccc2C)c(C)c1 3.2%
O=C(c1cn(-c2ccccc2)nc1-c1ccccc1)n1nnc2ccccc21 27.6%
O=S(=O)(Nc1nc2ccccc2nc1Nc1ccc2c(c1)OCO2)c1ccc(F)cc1 18%
O=S(=O)(Nc1nc(-c2sccc2Cl)cs1)c1cc(Cl)ccc1Cl 34.1%
Cc1cccc(Nc2ncnc3onc(-c4cccc(Cl)c4)c23)c1C 15.5%
COc1cc(OC)c(OC)cc1/C=C1\CC(C)C/C(=C\c2cc(OC)c(OC)cc2OC)C1=O (stereo unspecified) 32.3%
Cc1ccc(C)c(OCc2cc(C(=O)NC3CCN(Cc4ccccc4)CC3)no2)c1 22.7%
CC(C)(C)c1ccc(C(=O)O/N=C(\N)c2ccccn2)cc1 22.5%
CCOC(=O)N1CCN(C(=O)c2ccc(Cn3c(=S)[nH]c4ccc(Br)cc4c3=O)cc2)CC1 43.2%
CCOC(=O)c1ccc(NC(=O)c2ccc(C)c(S(=O)(=O)N3CCOCC3)c2)cc1 47.7%
Cc1ccccc1C(=O)Nc1ccc(-c2nc3ccc(C(=O)c4ccccc4)cc3[nH]2)cc1 38.3%
CC(C)c1nc(SCC(=O)Nc2nc3c(s2)CCCC3)c2ccccc2n1 -69.4%
COc1ccc(Cc2noc(CN3CCN(Cc4cccc(Cl)c4)CC3)n2)cc1OC 35.8%
COc1cccc(NC(=O)c2oc3ccc(S(=O)(=O)N4CCOCC4)cc3c2C)c1 -31.8%
COc1ccc(-c2csc(NC(=O)C3=NN(c4ccccc4)C(=O)CC3)n2)cc1 -64.2%
Nc1ccc(S(=O)(=O)Nc2nccc(/C=C/c3ccc(Cl)cc3Cl)n2)cc1 4%
N/C(=N\OC(=O)c1cccc2ccccc12)c1ccc(Br)cc1 -0.8%

inhibition, active:
O=C(OCn1ncc(Cl)c(Cl)c1=O)c1ccccc1Cl 94.2%
CCN1/C(=C/c2ccc3cc(C)ccc3[n+]2CC)Sc2cc(C)c(C)cc21 54.5%
O=C(Nc1ccc(F)cc1)c1nc(S(=O)(=O)Cc2ccccc2)ncc1Cl 60.6%
Cc1cc(Br)ccc1NC(=O)CNC(=O)Cn1ncc(Cl)c(Cl)c1=O 94.4%
COc1cc(/C=C2/C(=O)NN(c3cccc(Cl)c3)C2=O)cc(OC)c1O 99.4%
COc1ccc(-n2ncc(Cl)c(Cl)c2=O)cc1 78.2%
CCC(=O)NC(c1cccs1)c1cc([N+](=O)[O-])c2cccnc2c1O (stereo unspecified) 86.2%
CC[n+]1ccc(/C=C/c2ccc(N(C)C)cc2)c2ccccc21 62.5%
CC(C)(C)c1ccc(C(=O)O/N=C(\N)c2ccccc2)cc1 51%
c1cc(-c2nnc3sc(C4CCCCC4)nn23)ccn1 57.5%
Cc1[nH]c(=O)c(C(=O)/C=C/c2ccccc2)c2c1CCCC2 92%
Cc1ccc(NS(=O)(=O)c2ccc(C(=O)N3CCN(c4ncccn4)CC3)cc2)cc1 61.5%
Cc1c(CCC(=O)O)c(=O)oc2cc(OCc3ccccc3Br)ccc12 75.3%
S=c1[nH]nc(C2CCCCC2)n1/N=C/c1ccncc1 82.9%
C=C1C(=O)O[C@@H]2C[C@@H](C)[C@@H]3C=CC(=O)[C@@]3(C)[C@@H](OC(C)=O)[C@H]12 101%
CN1C(=O)/C(=C/c2cc(N=Nc3ccccc3)ccc2O)SC1=S 98.2%
COc1cccc(N2CCN(c3ncnc4c3[nH]c3ccc(F)cc34)CC2C)c1 (stereo unspecified) 110%
N=C1S/C(=C\c2ccco2)C(=O)N1c1nccs1 105%
COc1ccc(CNC(=O)c2cc3c(C)nc4ccccc4c3o2)c(OC)c1 62.8%
O=C(Nc1nnc(-c2ccc(F)cc2)o1)c1cc(Cl)sc1Cl 96.6%
COCCN(C(=O)CCl)C(C(=O)NC1CCCCC1)c1ccccc1C (stereo unspecified) 56.7%
O=[N+]([O-])c1cccc(S(=O)(=O)Nc2nc3ccccc3nc2Nc2cccc(S(=O)(=O)N3CCCCC3)c2)c1 97.6%
O=C(NCc1ccccc1)c1sc(=S)n2c1[nH]c(=O)c1ccccc12 73.6%
CN(c1ccccc1)S(=O)(=O)c1cccc(NC(=O)c2cc(=O)c3ccccc3o2)c1 63.9%
O=C(Nc1nc(-c2ccccc2)cs1)c1ccc2c(=O)n3c(nc2c1)CCCCC3 106%
CC1Cc2cc(-c3csc(NC(=O)Cc4cccs4)n3)ccc2N1S(C)(=O)=O (stereo unspecified) 60.6%
CCc1ccc(S(=O)(=O)/N=C2\C=C(Nc3cccc(C(=O)O)c3)C(=O)c3ccccc32)cc1 107%
CC(=O)Oc1c(C)cc(Cl)cc1C(=O)Nc1ccc([N+](=O)[O-])cc1Cl 98.1%
COc1ccccc1C(=O)Nc1nc(-c2ccc(S(=O)(=O)N3CCOCC3)cc2)cs1 99.6%
